High-throughput results deposited in PubChem by National Center for Advancing Translational Sciences (NCATS).
The list is not random: actives were taken first. Their share in the collection is about 11%.
NIH3T3 tox: kills NIH 3T3 cells | NIH 3T3 viability, CellTiter-Glo ATP luminescence, 48-72 h | Potency, µM (doses to about 96.7 µM), inactives show at the top dose activity change, negative = cytotoxicity, actives largely listed as inhibitors | 4.3% of 94,000 active | AID 1345082; also: nearly all actives have a fitted effect of over 55% in size
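Cytotoxicity was measured by CellTiter-Glo ATP luminescence after 48 or 72 h compound exposure at 37 °C. Mouse NIH 3T3 fibroblasts were seeded at 400 cells/well and dosed by 23 nL pin transfer.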
FLuc inh: blocks purified firefly luciferase enzyme activity; P08659; purified P. pyralis luciferase, luminescence, biochemical; Potency, µM (series often up to 115 µM), usual class: inhibitors; 2.5% of 76,000 active; also: nearly all actives have a fitted effect of over 65% in size
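Biochemical qHTS: compound (6-point titration) added to 10uM D-luciferin plus 10uM ATP in Tris acetate pH 7.5 buffer with Mg, Tween-20 and BSA, then purified enzyme at 10nM; light output imaged.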
HEK cytotox: HEK 293 cell cytotoxicity | HEK 293 viability, ATP luminescence (CellTiter-Glo), 48-72 h | Potency, µM (titrated, usually from 115 µM), without a hit: at the top dose activity change, negative = cytotoxicity, hits mostly inhibitors | 6.6% of 94,000 active; also: nearly all actives have a fitted effect of over 60% in size
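ATP-coupled CellTiter-Glo luminescence served as viability read-out, recorded 10 min after reagent addition at room temperature. HEK 293 cells, 250 cells/well, had been incubated with pintool-transferred compound for 48 or 72 hr at 37 degree Celsius.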
NPR1 antag: human Npr1 receptor antagonism; P16066; HEK293 hNpr1 GloSensor cGMP, ANP-stimulated luminescence; Potency, µM (titrated, usually from 46.3 µM), without a hit: at the highest dose activity change, negative = inhibition, hits mostly inhibitors; 1.6% of 76,000 active; AID 1347048; calls by dose curve; also: nearly all actives have a fitted effect of over 60% in size
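Compound pre-incubated 30 min at room temperature on GloSensor-loaded HEK293 cells stably carrying hNpr1 and the pGS-40F cGMP biosensor. Stimulation uses hNppA at 0.1 nM final; luminescence is taken at baseline and 20 min post-agonist.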
Numbers without * were called inactive; i = inactive; ? = inconclusive; nt = no result given; ! = not confirmed by another sample; [ ] = remark or other dose. Unless noted, calls follow the shape of the dose curve; as a rule, active = well fitted curve in the direction sought with a large enough effect; inconclusive = small, poorly fitted or top-dose-only effect, or another doubt; inactive = no such curve, though single readings can be large; an effect the other way counts as inactive or inconclusive. % is scaled to controls: 0 for no effect and ±100 for the full control effect; potency is read from the fitted curve at half-maximal effect.

SMILES	NIH3T3 tox	FLuc inh	HEK cytotox	NPR1 antag
CC(C)(C)c1ccc(-c2cc(C[C@H]3CNCC[C@H]3CC(=O)N3CCN(c4ccc(F)cc4)CC3)no2)cc1	?	i	?	-3%
CC(C)c1ccc(CN2CC(CNC(=O)c3cnn(C)c3)C3(C2)CN(c2ccccc2)C3)cc1 (stereo not given)	?	i	79µM*	-3%
O=C(C1CC1)N1CCOc2ccc(CN3CCc4ccccc4C3)cc2C1	-17%	i	40µM*	?
COc1ccc(CN2C(=O)[C@@H]3C[C@@H](CN3Cc3ccccc3Cl)Oc3ccccc32)cc1	45µM*	i	40µM*	-12%
Cc1noc(-c2cn(C3CCN(C(=O)Cc4cccc(Cl)c4)CC3)nn2)n1	-24%	i	-29%	1%
O=C(NCC1CCCCC1)c1nc2sccn2c1-c1ccc(F)cc1	?	nt	-28%	nt
COc1ccc(-c2onc(C)c2C(=O)NCc2c(OC)cc(OC)cc2OC)cc1	?	i	32µM*	-10%
CCOCCNC(=O)c1nc2cccnc2n(C2CC2)c1=O	-8%[138 µM]	nt	i	nt
Cc1ccc(NC(=O)N2CCC(CCNC(=O)C3CCCC3)CC2)cc1F	-23%	nt	-3%	nt
O=C(C1CC1)N1CCCN(CCc2ccccc2)c2ccccc21	32µM*	i	?	-15%
COc1cccc(NC(=O)C2(C)CN(C)Cc3ccc(NCc4ccccc4)nc32)c1 (stereo not given)	40µM*	i	?	-2%[70.6 µM]
CC(C)C(=O)N1CCC2(CC1)OC(=O)N(Cc1ccccc1)C2(C)c1ccccc1 (stereo not given)	10µM*	i	?	-7%[70.6 µM]
COc1ccc(CN2Cc3[nH]nc(-c4ccc(N5CCN(C)CC5)cc4)c3CC2=O)cc1	79µM*	i	45µM*	-3%[70.6 µM]
Cc1cc(C)cc(-c2ccc(CN3CCCC3C(=O)NCC3CC3)cc2)c1 (stereo not given)	40µM*	nt	40µM*	nt
Cc1nc(-c2ccc(F)cc2)n(Cc2cccc(C(F)(F)F)c2)c(=O)c1CCO	?	i	45µM*	-7%
Cc1ccc(NC(=O)C2CCN(C(=O)N3CC4CC(C3)[C@H]3CCCC(=O)N3C4)CC2)cc1 (stereo not given in full)	i	i	9%	1%
O=C(COc1ccccc1)N1CCCC1c1nc(CCOCC2CCOCC2)no1 (stereo not given)	-15%	nt	0%	nt
COc1cccc(CN2CCOC3CCN(CCCc4ccccc4)CC3C2=O)c1 (stereo not given)	79µM*	i	?	-1%[70.6 µM]
CN1c2cc(C(=O)Nc3ccc(Cl)c(Cl)c3)ccc2C(=O)N2CCCCCC21 (stereo not given)	?	i	-30%	-1%
Cc1noc(C)c1S(=O)(=O)N(C)C1CCc2ccccc21 (stereo not given)	?	i	?	17%[70.6 µM]
COc1cccc(-c2cn3cc(C(=O)N4CCOCC4)nc3s2)c1	-27%	nt	-14%	nt
COc1cccc(-c2cn3cc(C(=O)NCC(C)C)nc3s2)c1	?	nt	22µM*	nt
COc1cccc(CC(=O)N2CCC(c3n[nH]c(=O)n3-c3ccc(C)cc3)CC2)c1	10µM*	i	0%	10%
COC(=O)c1ccccc1Nc1nc(-c2ccccc2)no1	i	14µM*	10%	-9%
Cc1noc(C)c1-c1cc2cc(C(C)C)oc2c(-c2cccc(CO)c2)n1	?	i	71µM*	-13%[70.6 µM]
SMILES	NIH3T3 tox	FLuc inh	HEK cytotox	NPR1 antag
O=C(c1ccc2c(c1)N(C(=O)c1ccccc1)CC2)N1CCN(c2cccc(Cl)c2)CC1	?	i	32µM*	-25%
CCN(CC)C(=O)N1CC(Oc2cccc(-c3nc(C)no3)c2)C1	-16%	i	?	0%
O=C1[C@H]2CN(Cc3cc(Cl)ccc3F)C[C@H]2C(=O)N1CCc1ccccc1	-22%	i	?	-2%
COc1ccc(C(=O)Nc2cccc(-c3nnc4n3CCCC4)c2)cn1	-24%	i	2%	1%
CC(=O)N1CCC(N2C(=O)c3c(c(C)nn3-c3ccccc3)C2C)CC1 (stereo not given)	?	nt	4%	nt
CCC1Oc2ccc(NC(=O)Cc3ccc(F)cc3)cc2CN(Cc2ccc(Cl)cc2)C1=O (stereo not given)	10µM*	i	?	-19%
Cc1nn2c(c1-c1cccc3cn[nH]c13)N(C(=O)Cc1ccccc1)CCC2	45µM*	i	-26%[172 µM]	-25%[70.6 µM]
CN1CC(=O)N(c2ccc(Cl)cc2)Cc2c1ncnc2N1CCC(Cc2ccccc2)CC1	?	i	32µM*	4%
Cc1cc(C)cc(-c2ccc(CN3CCCC(N[S+](=O)([O-])c4ccccc4)C3)cc2)c1 (stereo not given)	?	nt	45µM*	nt
CC1(c2ccccc2)N(Cc2ccccc2)C(=O)OC12CCN(C(=O)C1CCOCC1)CC2 (stereo not given)	?	i	-5%	2%
O=C1CC(c2ccccc2)N(C(=O)CNC(=O)c2nccc3ccccc23)CCCCCCN1 (stereo not given)	?	i	?	5%
O=C(NC1CCCC1)C1CCCN(Cc2cccc(-c3ccc(F)cc3F)c2)C1 (stereo not given)	40µM*	nt	40µM*	nt
CCS[C@H]1CCN2C(=O)c3cc(-c4ccccc4F)ccc3NC(=O)[C@H]12	?	i	89µM*	3%[70.6 µM]
COc1ccc(NC(=O)c2cc3sc(C)c(CN4CCCCC4)c3[nH]2)cc1OC	40µM*	i	?	-5%
CCOC(=O)C1=C(C)N=C2SC=C(CC(=O)N3CCC(C)CC3)N2C1c1cccc(OC)c1 (stereo not given)	?	i	?	-17%
Cc1nnc(-c2cc(Nc3cccc(N(C)C)c3)ccn2)n1C1CCCCC1	?	i	89µM*	-6%[70.6 µM]
Cc1cnc(-c2ccncc2)n1CC1CN(Cc2cccnc2)C1	-13%	nt	-3%	nt
Cc1cnc(C2CC2)n1C1CCCN(C(=O)C2CCC2)C1 (stereo not given)	-6%	i	-22%	1%
CN(C)c1ncc2c(n1)C(C)(C(=O)Nc1ccccc1F)CCC2 (stereo not given)	?	i	100µM*	-12%[70.6 µM]
COCCCn1c(=O)c(C(=O)N2CCN(C(=O)Cc3ccccn3)CC2)nc2cccnc21	-3%	nt	i	nt
O=C(C[C@@H]1CCNC[C@@H]1Cc1cc(-c2ccccc2)on1)NC1CCCCC1	?	i	100µM*	-10%[70.6 µM]
CC1(C(=O)Nc2ccccc2F)COCc2cnc(Nc3ccccc3)nc21 (stereo not given)	?	i	?	-19%[70.6 µM]
Cc1ccsc1CN1CCOc2cc([S+](=O)([O-])Nc3ccccc3)ccc2C1	45µM*	i	63µM*	?
O=C(C1CCCN1C(=O)Nc1ccccc1)N1CCC(c2ccccc2)CC1 (stereo not given)	-25%	nt	-19%	nt
C[C@H]1CCCN1C(=O)c1nnc(COc2ccc(Cl)cc2)n1-c1ccccc1	3.2µM*	i	79µM*	-15%[70.6 µM]
C=CCNc1ncnc2c1CCN(C(=O)c1ccccc1OCC)CC2	-4%	i	-17%	-4%
NC(=O)c1ccc(OC2CCN(C(=O)C3CCC3)CC2)nc1	-37%	i	?	-23%
